Reference: PubChem BioAssay AID651605 (National Center for Advancing Translational Sciences (NCATS), 2012)
“And” between values parts separate entries of the source, which are not always exact repeats. Identical values can stand only once. Inconclusive results are not listed. The source made the active and inactive calls. Calls come from the whole dose curve; as a rule, active = well fitted inhibition curve with a large enough effect; inconclusive = small, poorly fitted or top-dose-only effect; inactive = flat fitted curve, though single readings scatter.

The molecules below were run against Ubiquitin carboxyl-terminal hydrolase 1 (Homo sapiens) (UniProt O94782) (assay: Inhibitors of USP1/UAF1: SAR in Primary Assay). Details: Recombinant USP1/UAF1, Ub-Rhodamine cleavage fluorescence; series mostly up to 57.1 µM; activity change, negative = inhibition: at the top concentration.
Description: Deubiquitinating enzymes (DUBs) are a class of enzymes that can cleave isopeptide bond formed between the C-terminal carboxylate of ubiquitin and a lysine side-chain amino group on the target protein. Among them, ubiquitin specific proteases (USPs) constitute the largest DUB family. Human USPs are emerging as promising targets for pharmacological intervention because of their connection to a number of human diseases, including prostate, colon and breast cancer (1, 2), pediatric acute lymphoblastic leukemia (3), and familial cylindromatosis (4). The advantage of inhibiting USPs lies in the potential specificity of therapeutic intervention that can lead to better efficacy and reduce nonspecific side effects. In a collaboration between the University of Delaware and the NIH Chemical Genomics Center, a high-throughput screen assay was developed to screen for USP1/UAF1 inhibitors (5). This assay was used to test the analogs that were synthesized based on SAR around the original hit. NIH Chemical Genomics Center [NCGC] NIH Molecular Libraries Probe Centers Network [MLPCN] MLPCN Grant: DA030552-01 Assay Submitter (PI): Zhihao Zhuang, University of Delaware 1. Priolo, C., et al. (2006) The isopeptidase USP2a protects human prostate cancer from apoptosis. Cancer Res 66, 8625-8632 2. Popov, N., et al. (2007) The ubiquitin-specific protease USP28 is required for MYC stability. Nat Cell Biol 9, 765-774 3. De Pitta, C., et al. (2005) A leukemia-enriched cDNA microarray platform identifies new transcripts with relevance to the biology of pediatric acute lymphoblastic leukemia. Haematologica 90, 890-898 4. Kovalenko, A., et al. (2003) The tumour suppressor CYLD negatively regulates NF-kappaB signalling by deubiquitination. Nature 424, 801-805 5. Chen, J., et al. (2011) Selective and cell-active inhibitors of the USP1/ UAF1 deubiquitinase complex reverse cisplatin resistance in non-small cell lung cancer cells. Chem Bio 18(11):1390-400.
3 microliters of reagents (buffer in columns 3 and 4 as negative control and 1nM USP1/UAF1 complex in columns 1, 2, and 5-48) are dispensed into Greiner black solid bottom 1536-well assay plates. Compounds are then transferred via Kalypsys pin tool equipped with 1536-pin array (10nl slotted pins, V&P Scientific, San Diego, CA). Following an incubation step of 15 min at room temperature, 1ul of Ub-Rho substrate (150nM final concentration) is added to initiate the reaction. The plates are immediately centrifuged at 1000 rpm for 15 seconds, and subsequently transferred to a ViewLux high-throughput CCD imager (PerkinElmer) wherein kinetic measurements of fluorescence are acquired using 480 nm excitation/540 nm emission filter set (6 reads every 60 seconds, see Table 1). All reagents are diluted in an assay buffer consisting of 50mM HEPES (pH 7.8), 0.5mM EDTA, 0.1 mg/ml BSA, 1mM TCEP, and 0.01% Tween-20.

Ubiquitin carboxyl-terminal hydrolase 1 (Homo sapiens), sequence (O94782 whole entry, looked up): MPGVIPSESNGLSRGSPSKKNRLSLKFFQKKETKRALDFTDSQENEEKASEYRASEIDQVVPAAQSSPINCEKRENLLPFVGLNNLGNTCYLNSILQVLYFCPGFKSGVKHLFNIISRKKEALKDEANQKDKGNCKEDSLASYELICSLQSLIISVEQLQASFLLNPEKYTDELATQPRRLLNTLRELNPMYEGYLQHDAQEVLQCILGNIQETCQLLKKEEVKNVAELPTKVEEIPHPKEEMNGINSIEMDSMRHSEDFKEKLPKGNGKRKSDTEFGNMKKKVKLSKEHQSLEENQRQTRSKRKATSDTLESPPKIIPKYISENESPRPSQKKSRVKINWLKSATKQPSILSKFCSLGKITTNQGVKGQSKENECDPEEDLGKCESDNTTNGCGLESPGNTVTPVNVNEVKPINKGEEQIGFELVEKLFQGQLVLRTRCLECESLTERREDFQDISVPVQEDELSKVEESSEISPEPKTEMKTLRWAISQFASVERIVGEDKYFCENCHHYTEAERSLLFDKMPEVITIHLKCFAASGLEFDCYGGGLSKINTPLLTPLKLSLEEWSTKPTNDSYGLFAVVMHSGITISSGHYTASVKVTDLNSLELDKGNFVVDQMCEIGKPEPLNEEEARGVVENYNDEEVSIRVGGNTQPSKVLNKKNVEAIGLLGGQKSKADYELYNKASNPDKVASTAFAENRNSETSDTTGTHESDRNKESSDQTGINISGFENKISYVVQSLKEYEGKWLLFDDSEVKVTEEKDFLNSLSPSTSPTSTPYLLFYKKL

Potency, active:
Cc1ccc(-c2ccc(CN(C)c3nc(-c4ccccc4C(C)C)ncc3C)cc2)cn1 541 nM
Fc1cnc(-c2ccccc2C(F)F)nc1NCc1ccc(-n2ccnn2)cc1 1210 nM
Cc1ccccc1-c1nc(NCc2ccc(-c3cccnc3)cc2)c2ccccc2n1 482 nM
Cc1cccc(CNc2nc(-c3ccccc3C(C)C)ncc2C)c1 136 nM
CC(C)c1ccccc1-c1ncc(N(C)C)c(NCc2ccc(-c3cccnc3)cc2)n1 152 nM
CC(C)c1ccccc1-c1ncc(F)c(NCc2ccc(-c3cccnc3)cc2)n1 60.7 nM
FC(F)(F)c1ccccc1-c1nc(NCC#Cc2cccnc2)c2ccccc2n1 4.82 µM and 7.64 µM
Cc1cnc(-c2ccccc2C(F)F)nc1NCc1ccc(-n2ccnn2)cc1 482 nM
FC(F)(F)c1ccccc1-c1nc(NCc2ccc(N3CCOCC3)cc2)c2ccccc2n1 7640 nM
CC(C)c1ccccc1-c1ncc(F)c(NCc2ccc(-c3ccn[nH]3)cc2)n1 152 nM
CC(C)c1ccccc1-c1nc(NCC2CCN(c3cccnc3)CC2)c2ccccc2n1 85.7 nM
Cc1cnc(-c2ccccc2C(C)C)nc1NCc1cccs1 215 nM
CC(C)c1ccccc1-c1nc2c(c(NCc3ccc(-c4cccnc4)cc3)n1)CCC2 136 nM
Cc1ccc(N2CCC(CNc3nc(-c4ccccc4C(C)C)ncc3C)CC2)cn1 171 nM and 60.7 nM
FC(F)(F)c1ccc(-c2ccc(CNc3nc(-c4ccccc4C(F)(F)F)nc4ccccc34)cc2)cn1 4290 nM
FC(F)c1ccccc1-c1nc(NCc2ccc(-c3cccnc3)cc2)c2ccccc2n1 1360 nM
Cc1ccc(-c2ccc(CNc3nc(-c4ccccc4C(C)C)ncc3C)cc2)cn1 42.9 nM
c1ccc(-c2nc(NCc3ccc(-c4cccnc4)cc3)c3ccccc3n2)cc1 13600 nM
Cc1cnc(-c2ccccc2C(C)C)nc1NCc1ccc(-c2cccc(S(N)(=O)=O)c2)cc1 215 nM
Cc1ccc(-c2ccc(CNc3nc(-c4ccccc4C(C)C)nc4ccsc34)cc2)cn1 96.1 nM
Cc1cnc(-c2ccccc2C(C)C)nc1NCc1ccc(-c2cn[nH]n2)cc1 242 nM
CC(C)c1ccccc1-c1nc(NCc2ccc(-c3cccnc3)cc2)c2occc2n1 152 nM
N#Cc1c(-c2ccccc2C(F)(F)F)nc2ccccc2c1NCc1ccc(-c2cccnc2)cc1 9610 nM
Cc1ccc(N2CCC(CNc3nc(-c4ccccc4C(C)C)ncc3F)CC2)cn1 96.1 nM
CC(C)c1ccccc1-c1nc2c(c(NCc3ccc(-c4cccnc4)cc3)n1)CNC2 1520 nM
Fc1cnc(-c2ccccc2C(F)F)nc1NCC1CCN(c2cnccn2)C1 (stereo not given) 21500 nM
Cc1cnc(-c2ccccc2C2CC2)nc1NCc1ccc(-c2cccnc2)cc1 341 nM
FC(F)(F)c1ccccc1-c1nc(NCc2ccc(-c3cccnc3)cc2)c2sccc2n1 857 nM
Cc1cc(NCc2ccc(-c3cccnc3)cc2)nc(-c2ccccc2C(C)C)n1 482 nM
COc1ccccc1-c1nc(NCc2ccc(-c3cccnc3)cc2)c2ccccc2n1 681 nM
Cc1cnc(-c2ccccc2C(C)C)nc1NCC1CCN(c2cccnc2)CC1 48.2 nM
Cc1cnc(-c2ccccc2C(C)C)nc1NCc1ccc(-c2ccnc(C(F)(F)F)c2)cc1 383 nM
Cc1cnc(-c2ccccc2C(C)C)nc1NCc1ccc(-c2nn[nH]n2)cc1 3830 nM
CC(C)c1ccccc1-c1nc(NCc2ccc(-c3cccnc3)cc2)c2ccsc2n1 242 nM
FC(F)(F)c1ccccc1-c1nccc(NCc2ccc(-c3cccnc3)cc2)n1 541 nM
Cc1ccc(-c2ccc(CNc3nc(-c4ccccc4C(C)C)nc4ccccc34)cc2)cn1 136 nM
FC(F)(F)c1ccccc1-c1nc(NCc2ccc(C3CCCCC3)cc2)c2ccccc2n1 6810 nM
Cc1cnc(-c2ccccc2C(C)C)nc1NCc1ccc(C#N)cc1 482 nM

Activity change, negative = inhibition, inactive:
FC(F)(F)c1cccc(-c2nc(NCc3ccc(-c4ccnc(C(F)(F)F)c4)cc3)c3ccccc3n2)c1 -0.42%
Cc1nc(NCc2ccc(-c3cccnc3)cc2)c2ccccc2n1 -15.4%
